Compounds with a hit are over-represented: about 5.7% of the library has one in this group of screens.
Giardia killer – kills Giardia lamblia | Giardia lamblia trophozoite viability | activity change, % at 7.66 µM, hits read low | 0.15% of 340,000 active | AID 540267; in the data active = activity change below about -80%; inconclusive = between about -30% and that limit;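 also: parasites exposed to compound for two days anaerobically before the ATP read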
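Trophozoites 100 cells/well + cpd; 48 hrs, 37 deg C, anaerobic. ATPLite 1-Step added, 15-30 min RT, luminescence read (ATP-based viability).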
KB-V1 cytotox – KB-V1 MDR subline cytotoxicity. 3.4% of 400,000 active. AID 1347076. Potency, µM (top dose mostly 46.1 µM), most hits filed as cytotoxic. KB-V1 MDR cells viability, CellTiter-Glo, 72 h; also: potency is read from the fitted curve at half-maximal effect; nearly all actives have a fitted effect of over 60% in size
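KB-V1, DMEM (no phenol red) + 10% FBS; cpd pin-transferred, titration series; 72 h, 37 degrees C; CellTiter-Glo, luminescence. Data normalized, curve-fit.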
PI4K2A block – PI4K2A (human) kinase inhibition; Q9BTU6; purified PI4K2A, ADP-Glo luminescence, 1 h; stronger effect = lower value; activity change, negative = inhibition, % at 76.9 µM; 0.13% of 420,000 active; AID 1346378; in the data active = activity change below about -50%; inconclusive = mostly about -30% to -49%;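 also: -100% = wells without enzyme as full effect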
Target sequence (Q9BTU6 whole entry, looked up): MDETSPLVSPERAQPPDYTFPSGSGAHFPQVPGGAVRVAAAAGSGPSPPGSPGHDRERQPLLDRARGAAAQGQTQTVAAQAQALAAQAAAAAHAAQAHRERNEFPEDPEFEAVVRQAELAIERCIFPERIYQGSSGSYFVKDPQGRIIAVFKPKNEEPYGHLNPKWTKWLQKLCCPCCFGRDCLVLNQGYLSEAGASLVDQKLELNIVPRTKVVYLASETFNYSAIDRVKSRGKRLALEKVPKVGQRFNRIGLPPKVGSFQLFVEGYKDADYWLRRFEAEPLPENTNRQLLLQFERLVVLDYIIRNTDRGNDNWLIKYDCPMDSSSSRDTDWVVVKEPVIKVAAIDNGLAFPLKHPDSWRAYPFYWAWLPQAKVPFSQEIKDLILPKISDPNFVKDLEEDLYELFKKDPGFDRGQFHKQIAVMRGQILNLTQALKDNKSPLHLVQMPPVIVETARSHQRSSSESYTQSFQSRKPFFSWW
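ADP-Glo luminescence measured ADP generated by PI4K2A enzyme (4 ug/mL before mixing) with 1.2 mM PI substrate (pre-mix) and 300 microM ATP (pre-mix). Tris pH7.5 buffer with MgCl2, Triton X-100; 1 h reaction at ambient temperature.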
Nrf2 inh – Nrf2 pathway inhibition | A549 ARE-Fluc reporter, luciferase luminescence, 18-24 h | AID 504444 | Potency, µM (series often up to 46 µM), for inactives: at the top dose activity change, negative = inhibition, usual class: inhibitors | 2.1% of 360,000 active; also: potency is read from the fitted curve at half-maximal effect; nearly all actives have a fitted effect of over 60% in size
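Cells were seeded and rested 2 h, then exposed to compounds for 18-24 h. CellTiter-Fluor was read first as a viability measure. BugLite was added 15 min before the final luminescent read of ARE-luciferase activity in A549 cells.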
A549 tox – kills or reduces viability of A549 cells in Nrf2 counter-screen; AID 504648; 0.16% of 390,000 active; A549 ARE-Fluc cells, CellTiter-Fluor viability, 18-24 h; Potency, µM (doses to about 46 µM), inactives show at the highest dose activity change, negative = cytotoxicity, hits mostly inhibitors; also: potency is read from the fitted curve at half-maximal effect
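A549 ARE_Fluc cells in 5% FBS OPTI-MEM were exposed to compounds in concentration-response for 18-24 h at 37 deg C. Viability was read by CellTiter-Fluor fluorescence (Ex 405/Em 525) after 30 min, before the luciferase read.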
KB-3-1 cytotox – KB-3-1 parental cell cytotoxicity | AID 1347075 | KB-3-1 viability, CellTiter-Glo ATP luminescence, 72 h | Potency, µM (top dose mostly 46.1 µM), actives largely listed as cytotoxic | 1.4% of 400,000 active; also: potency is read from the fitted curve at half-maximal effect; nearly all actives have a fitted effect of over 60% in size
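Parental KB-3-1 viability, qHTS format: 72 h compound exposure, 37 °C; CellTiter-Glo; media-only wells and DMSO plates as controls; concentration-effect fits on corrected data.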
* marks the source's active call; other numbers are inactive results; i = inactive; ? = inconclusive; . = no result given; ! = a repeat was not active; [ ] = another dose, or the depositor's remark. Unless noted, calls follow the shape of the dose curve; as a rule, active = well fitted curve in the direction sought with a large enough effect; inconclusive = small, poorly fitted or top-dose-only effect, or another doubt; inactive = no such curve, though single readings can be large; an effect the other way counts as inactive or inconclusive. Unless noted, % is scaled to controls: 0 for no effect and ±100 for the full control effect.

SMILES	Giardia killer	KB-V1 cytotox	PI4K2A block	Nrf2 inh	A549 tox	KB-3-1 cytotox
Cc1ccc(C)c(C(=O)C[n+]2cccc(Br)c2)c1	.	i	.	.	.	?
COc1cc(/C=C/c2ccc3cccc(OC)c3n2)c(O)c([N+](=O)[O-])c1	?	i	-1	8%	-7%	?
COC(=O)C(C)N(C(=O)c1cccc2ccccc12)c1c(C)cccc1C (centres undefined)	-3	i	4	18µM*	-11%	i
CCOC(=O)c1cnc2c(ccc3ccccc32)c1Nc1ccc(C(C)=O)cc1	.	16µM*	-4	21%	-4%	?
CC(/C=C/c1ccc(N(C)C)cc1)=N/N=C1/NC(=O)CC(C(=O)Nc2ccc(Cl)cc2)S1 (centres undefined)	35	i	-3	?	18µM*	i
CSc1ncccc1C(=O)Nc1ccccc1N1CCOCC1	-13	21µM*	-3	17%	8%	i
CCCOc1ccc(C2c3c(-c4ccccc4O)n[nH]c3C(=O)N2CCc2ccccc2)cc1OCC (centres undefined)	.	i	-1	22%	-2%	i
COc1ccccc1C1C=C(c2ccccc2)Nc2nnnn21 (centres undefined)	-22	8.2µM*	0	?	-19%	13µM*
COc1ccc(C(CCNCc2ccc(N(C)C)cc2)c2ccccc2)cc1 (centres undefined)	-15	?	-2	2%	-2%	i
Cc1ccc(NC(=O)CN2C(=O)S/C(=C/c3ccc(O)c([N+](=O)[O-])c3)C2=O)cc1C	-82*	i	-3	-20%	-25%	i
CCC[C@H]1[C@@H](NC(=O)NCC)CC[C@@]23CCCN2C(=O)CCC[C@@H]13	.	.	7	.	.	.
O=C(Nc1nc2ncccn2c1-c1ccc(F)cc1)c1ccc(F)cc1	.	.	-1	.	.	.
Cc1ccc(Cn2c(SCc3ccc(C(=O)N4CCCCCC4)cc3)nc3ccncc32)cc1	.	i	-3	15µM*	-14%	?
CCOC(=O)[C@]12CCCC=C1N(Cc1ccc(OC)cc1)C(=O)[C@@H]2CC(=O)NCCCCc1ccccc1	.	.	-2	.	.	.
Clc1ccc2c(c1)-c1ccccc1C1=NCCN12	.	8.2µM*	9	.	.	10µM*
N#Cc1c(NC(=O)CSc2nc(N)cc(=O)[nH]2)sc2c1CCCC2	-10	i	-20	15µM*	-22%	?
COC(=O)c1sc(NC(=O)C2c3ccccc3Oc3ccccc32)c(C(=O)OC)c1C	0	12µM*	-2	?	10%	i
Cc1ccc(-n2c(SCC(=O)Nc3ccccc3-c3ccccc3)nnc2-c2ccco2)cc1	.	.	0	.	.	.
COc1ccc(CN(C)c2ncnc3sccc23)c(OC)c1OC	-10	4.6µM*	0	?	-19%	8.2µM*
CCCCOC(=O)Nc1ccccc1C(=O)N1CCCC1	8	13µM*	-3	6%	-1%	i
Cc1ccc(C)c(-c2cc(C(=O)Nc3sc(C)c(C)c3C(N)=O)c3ccccc3n2)c1	4	4.1µM*	4	?	-28%	?
COc1ccc(/C=C/C(=O)N(C)CC(=O)Nc2cccc(F)c2)cc1S(=O)(=O)N1CCCCC1	-26	i	2	-13%	-18%	21µM*
Cc1ccc(S(=O)(=O)NC2c3cccc4cccc(c34)C2Sc2nncn2C)cc1 (centres undefined)	-1	i	-4	-9%	0%	?
Cc1cc(C(=O)COC(=O)c2ccc[nH]c2=O)c(C)n1-c1ccc(Br)cc1	-11	i	-2	9%	0%	i
CC1(C)CC(=O)C2=C(C1)NC(SCC(=O)Nc1ccccc1)=C(C#N)C21CCCCC1	10	21µM*	12	.	?	?
SMILES	Giardia killer	KB-V1 cytotox	PI4K2A block	Nrf2 inh	A549 tox	KB-3-1 cytotox
Cc1ccc(NC(=O)[C@H]2CC(=O)O[C@@H]2c2ccccc2)cc1C	.	.	-1	.	.	.
CCN(CC)c1ccc(NC(=O)CSc2nnc(SCc3ccc(Cl)cc3)s2)cc1	.	.	2	.	.	.
COc1ccc(Cc2noc(CN3CCN(c4ccc(Cl)cn4)CC3)n2)cc1OC	2	3.3µM*	-4	26µM*	-12%	?
Cc1ccc(C)c(NC(=O)CSc2c3c(nc4ccc(Cl)cc24)CCCC3)c1	.	.	-1	?	-12%	.
CCc1ccc(NC(=O)CSc2nc3nc(C)cc(C)n3n2)cc1	-7	13µM*!	5	?	10%	i
Nc1c(C(=O)OCC2CCCO2)c2nc3ccccc3nc2n1C1CCCC1 (centres undefined)	-9	23µM*	-5	?	-12%	?
Oc1cccc(Nc2c3ccccc3nc3ccccc23)c1	-2	i	2	23µM*	?	i
CNC(=S)N1N=C(c2ccc(C)cc2)CC1c1ccc(Br)cc1 (centres undefined)	-5	15µM*	0	-24%	-5%	i
CCN(Cc1ccccc1)C(=O)c1cccc(S(=O)(=O)N2CCN(c3ccc(F)cc3)CC2)c1	-4	?	-2	15µM*	-16%	i
Cc1oc(-c2ccccc2F)nc1CSCC(=O)NC1CCCC1	19	?	3	18µM*	0%	i
C(=C\c1ccnc2ccccc12)/c1ccc2c(c1)OCO2	.	i	.	.	.	i
CC(=O)c1ccc(OCCCC(=O)N2CCN(S(=O)(=O)c3ccc(C(C)C)cc3)CC2)cc1	-5	?	-1	21µM*	-22%	i
Cc1oc(-c2ccc(C(=O)N(C)Cc3ccccc3)cc2)nc1CN1CCc2ccccc21	.	13µM*	1	.	-3%	15µM*
CCCCN(C)CCNC(=O)c1ccc(Cn2c(=O)[nH]c3cc(OC)c(OC)cc3c2=O)cc1	.	?	-2	1%[9.27 µM]	1%	?
CC(C)COc1ccc(C(=O)Nc2cc3nn(-c4ccccc4)nc3cc2Cl)cc1	.	i	-1	-6%	-2%	i
COc1cccc(Cn2cc(COC(=O)NCC(C)C)nn2)c1	.	.	4	.	.	.
CCOC(=O)C1=C(c2ccccc2)NC(SCC(=O)Nc2cccc(C)c2)=C(C#N)C1c1ccco1 (centres undefined)	-3	15µM*	-1	?	13µM*	i
O=C(CCc1ccccc1)N[C@H]1[C@@H](OC(=O)c2cccnc2)CCC[C@@]12C(=O)N(Cc1ccccc1)c1ccccc12	.	.	-2	.	.	.
CCOC(=O)c1ccc(N2C(=O)c3n[nH]c(-c4ccco4)c3C2c2ccc(OC)cc2OC)cc1 (centres undefined)	.	?	-1	?	-19%	?

High-throughput results deposited in PubChem by National Center for Advancing Translational Sciences (NCATS).
